Bioassay records from PubChem BioAssay.
Rows were chosen to be rich in hits. Some 4.6% of all compounds tested hit in one or more screens of this group.
ABHD5 PLIN5 PPI: blocks binding of human ABHD5 to perilipin-5; Split G. princeps luciferase complementation, luminescence, 4 h; inhibition, % at 4 µM; 360,000 compounds, 0.78% hits; AID 602281;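 active = inhibition above the mean inhibition across every tested compound plus 3 SD, cut at about 22% in these data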;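 also: 0% = DMSO only wells and the 100% control is not disclosed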
KKLEB tox: counter-screen for CF NF-kB inhibitors: cytotoxicity; KKLEB CF airway cells viability, ATPlite luminescence, overnight; hits give low values; cells stimulated with P. aeruginosa culture filtrate; activity change (cytotoxicity), % at 5 µM; 360,000 compounds, 0.36% hits;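 active = corrected activity change at or below -50% at 5 µM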
Peg3 promoter: Peg3 promoter activity inhibition | HeLa PEG-Prom luciferase reporter, luminescence, overnight | inhibition, % at 20 µM | 360,000 compounds, 1.7% hits | AID 588405;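 active = inhibition of at least 50% at 20 µM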
HIF-2a inh: inhibitors of HIF-2a. 786-0 RCC cells HIF-2a reporter, luciferase luminescence, overnight. inhibition, % at 18.8 µM. 360,000 compounds, 0.72% hits;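 active = inhibition of the luminescence signal of 40% or more relative to plate controls, in a single-dose primary screen at 18.75 µM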
Mdm2 MdmX PPI: human Mdm2/MdmX binding inhibition | O15151+Q00987 | SaOS-2 split-luciferase Mdm2/MdmX complementation, luminescence | inhibition, % at 8 µM | 330,000 compounds, 3% hits | AID 485346;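 active = inhibition of at least 50% at 8 µM in the primary screen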
CF NFkB block: cystic fibrosis NF-kB activation inhibition; KKLEB NF-kB-GFP reporter, PAF-induced, GFP fluorescence overnight; inhibition, % at 5 µM; 360,000 compounds, 0.86% hits;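 active = at least 50% inhibition at 5 µM, scaled per plate between neutral and stimulator controls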;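 also: PAF is a Pseudomonas aeruginosa culture filtrate used as stimulus; plate controls were PAF-stimulated DMSO wells for no effect and unstimulated DMSO wells for full effect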
HIF-2a conf: HIF-2a inhibition, single concentration confirmation; shares compounds with HIF-2a inh; 786-0 RCC cells, HIF-2a luciferase reporter luminescence, overnight; inhibition, % at 18.8 µM; 1,800 compounds, 56% hits; AID 651580;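 active = mean inhibition across four replicates of at least 40 percent at the single tested concentration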
HIF-1a cs: HIF-1a inhibition counter-screen for HIF-2a hits; shares compounds with HIF-2a inh; MiaPaCa-2 HIF-1a luciferase reporter, desferoxamine, overnight; inhibition, % at 18.8 µM; 1,800 compounds, 72% hits; AID 651589;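 active = mean inhibition of the reporter signal across four replicates at the single tested dose of 50% or more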
The depositor's hits bear a star; x = no result given.

SMILES	ABHD5 PLIN5 PPI	KKLEB tox	Peg3 promoter	HIF-2a inh	Mdm2 MdmX PPI	CF NFkB block	HIF-2a conf	HIF-1a cs
COc1ccccc1OCC(=O)N1CCN(C(=O)c2ccco2)CC1	-5	4	13	16	15	-3	x	x
COc1ccc(/C=N/NC(=O)c2cc(C34CC5CC(CC(C5)C3)C4)[nH]n2)cc1O	-2	0	17	55*	18	5	0	32
C=CCn1c(C)cc(C(=O)CSc2ccc(NC(C)=O)cc2)c1C	-5	-8	-94	50*	33	8	67*	43
COc1ccc2[nH]c3c(=O)n(/N=C/[C@H]4C(C)C=C(C)CC4C)c(=O)[nH]c3c2c1 (stereo partly drawn)	1	-12	51*	58*	16	6	-2	100*
COc1ccc(C(=O)NCc2cnn(C)c2C)cc1OC1CCN(C(C)C)CC1	1	6	10	8	12	-14	x	x
O=C(NC(=S)Nc1ccccc1N1CCCC1)c1ccco1	-14	-6	-18	76*	-4	9	-8	7
COc1ccc2c(n1)Sc1nc3ccccc3nc1N2	-4	8	-75	92*	x	-93	-246	-22
COc1ccc(OCCCC(=O)Nc2nc(-c3ccccn3)cs2)cc1	-4	6	13	-16	29	-4	x	x
Cc1ccc(S(=O)(=O)N2[C@@H](c3ccc(Cl)cc3)C(C(=O)O)=CC[C@H]2c2cccs2)cc1	2	3	8	14	-22	17	x	x
Cc1ccc(N2CCN(C(=O)c3ccccc3)CC2)c(C)c1	-10	-1	3	-6	6	16	x	x
Cc1cc(F)ccc1S(=O)(=O)N1CCCCC1CCNC(=O)C(=O)NCc1ccccn1 (stereo not drawn)	4	2	21	21	20	4	x	x
CC1CCc2c(sc(NC(=O)CSc3ncn[nH]3)c2C#N)C1 (stereo not drawn)	0	-4	38	91*	36	3	95*	90*
NC(=O)NC(=O)COC(=O)/C=C/c1cccc(Br)c1	4	11	6	6	13	-11	x	x
CC(N)c1csc(Nc2ccc(S(C)(=O)=O)cc2)n1 (stereo not drawn)	6	-7	7	6	x	11	x	x
CCOC(=O)Cn1cc(/C=N/NC(=O)CC#N)c2ccccc21	12	15	5	8	22	-15	x	x
COC(=O)COc1ccc(-c2nccc(-c3ccc(Br)cc3)n2)cc1	0	1	2	41*	-11	8	43*	8
CC(=O)Nc1sc(N)nc1-c1ccccc1	-10	-6	0	-1	-1	8	x	x
CCCCOC(=O)c1ccc(NC(=S)NC(=O)c2c(Br)c(C)nn2C)cc1	0	-3	39	46*	8	7	56*	19
COC(=O)CCn1nnc(-c2ccc(C(C)C)cc2)n1	1	10	8	91*	2	-6	96*	75*
CN(C)/C=C/C(=O)/C=C/c1ccc(Cl)cc1	19	-9	-152	-177	-41	23	x	x
CCCCn1nnnc1C(c1cc2ccccc2o1)N1CCN(CC(=O)N2CCCC2)CC1 (stereo not drawn)	1	x	x	12	x	x	x	x
N#Cc1c(NC(=O)CCCC(=O)O)sc2c1CCCCC2	-15	-8	-157	63*	-65	-9	67*	18
CCC(CC)C(C(=O)NCc1ccccc1)N(C)Cc1ccc(Cl)c(Cl)c1 (stereo not drawn)	-16	x	x	5	x	x	x	x
CCc1ccc(OCC(=O)NC(NC(=S)Nc2ccccc2C)C(Cl)(Cl)Cl)cc1 (stereo not drawn)	-16	6	61*	41*	1	15	-6	64*
Cn1nnnc1Sc1ncnc2scc(-c3ccccc3C(F)(F)F)c12	9	-18	18	51*	39	22	46*	59*
SMILES	ABHD5 PLIN5 PPI	KKLEB tox	Peg3 promoter	HIF-2a inh	Mdm2 MdmX PPI	CF NFkB block	HIF-2a conf	HIF-1a cs
Cc1nn(Cc2ccccc2Cl)c(C)c1C(=O)NCc1ccco1	-3	-11	6	16	-37	7	x	x
CC(=O)c1c(C)[nH]c(C(=O)OCC(=O)N2CCc3ccccc3C2)c1C	4	0	-1	0	28	-6	x	x
O=C(NCCCCO)c1c(-c2ccccc2)oc2c1C(OCCCCCO)CCC2 (stereo not drawn)	5	x	x	4	x	x	x	x
CN(C(=O)c1ccc(NC(=O)Cc2ccc(NC(=O)C3CCCN(C(=O)C4CC4)C3)cc2)cc1)C1CC1 (stereo not drawn)	8	17	-31	-15	-13	-16	x	x
CCOC(=O)c1c(C)nn(-c2ccc(NC(=O)c3c(C)noc3C)cc2)c1C	4	-5	0	66*	5	20	80*	40
CCN1CCN(S(=O)(=O)c2ccc(Cl)c(C(=O)NC(C)c3ccccc3Cl)c2)CC1 (stereo not drawn)	11	-8	6	4	-5	-2	x	x
CCOC(=O)C1CCN(C(=O)CCc2c(C)nc3cc(-c4ccccc4)nn3c2C)CC1	-3	-5	-50	69*	-29	20	84*	45
CC12CCC(C(=O)Nc3ccc4c(c3)OCCO4)(OC1=O)C2(C)C (stereo not drawn)	-3	3	12	42*	18	-13	32	50*
CCN(CC)CCNC(=O)c1cc(S(=O)(=O)N2CCc3ccccc32)cn1C	5	16	9	1	25	-15	x	x
COc1ccc(-n2nc3ccc(N)cc3n2)cc1	-5	-7	-171	46*	x	33	70*	0
CC(/C=C1\SC(=O)N(CCCC(=O)O)C1=O)=C\c1ccccc1	16	5	80*	91*	x	17	99*	101*
CCNNC(=O)C(O)(c1cccc(C)c1)c1cccc(C)c1	-4	7	1	18	27	-2	x	x
CCOc1ccc(N2C(=O)/C(=C/c3cc(OC)c(OC)c(OC)c3)N(CC(=O)OC)C2=S)cc1	19	-12	42	48*	30	34	30	47
CC(C)c1ccc(S(=O)(=O)Nc2ccc3c(c2)OCO3)cc1	-2	-11	-1	-5	29	24	x	x
C[C@@H](NC(=O)Cn1ccc(N)nc1=O)c1cccc2ccccc12	-5	-2	5	15	12	-16	x	x
